Rows were chosen to be rich in hits. Some 10% of all compounds tested hit in one or more screens of this group.
FLuc inh – Photinus pyralis luciferase inhibition. purified P. pyralis luciferase, luminescence, biochemical. Potency, µM (titrated, usually from 115 µM), hits mostly inhibitors. hit rate 2.5% among 76,000. P08659. AID 1347043; further: nearly all actives have a fitted effect of over 65% in size
Target sequence (P08659 whole entry, looked up): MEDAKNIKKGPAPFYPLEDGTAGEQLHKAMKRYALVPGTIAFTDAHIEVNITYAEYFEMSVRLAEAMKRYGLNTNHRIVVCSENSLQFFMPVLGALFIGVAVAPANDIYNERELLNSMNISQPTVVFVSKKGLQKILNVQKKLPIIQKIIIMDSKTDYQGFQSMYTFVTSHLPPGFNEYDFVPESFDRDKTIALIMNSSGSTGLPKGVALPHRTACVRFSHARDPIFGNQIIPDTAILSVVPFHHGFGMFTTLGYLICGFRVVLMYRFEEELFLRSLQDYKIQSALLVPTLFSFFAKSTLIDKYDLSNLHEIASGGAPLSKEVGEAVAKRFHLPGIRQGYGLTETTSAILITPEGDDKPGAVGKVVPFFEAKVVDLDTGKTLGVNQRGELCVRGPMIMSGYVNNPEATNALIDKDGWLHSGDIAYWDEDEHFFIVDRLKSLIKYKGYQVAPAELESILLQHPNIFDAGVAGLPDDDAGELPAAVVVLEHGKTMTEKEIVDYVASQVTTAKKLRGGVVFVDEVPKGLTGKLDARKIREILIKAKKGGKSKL
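Luminescence read by CCD imaging after purified firefly luciferase (10nM final) was added to substrate buffer holding 10uM D-luciferin and 10uM ATP, pH 7.5, pre-dosed with compound.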
GPT2 inh – blocks human glutamate pyruvate transaminase 2 | Recombinant GPT2, coupled pyruvate oxidase/HRP Amplex Red fluorescence | Q8TD30 | hit rate 0.25% among 100,000 | AID 1671188 | Potency, µM (highest dose often 57.7 µM), for inactives: top-dose activity change, negative = inhibition, usual class: inhibitors; further: nearly all actives have a fitted effect of over 60% in size
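GPT2 10ng/uL, a-KG 250uM, L-Ala 2mM, HEPES pH7.5 + 0.0001% Tween; 30 min RT. Then Amplex mix (PO/HRP/ThPP), 30 min RT dark, fluorescence. AOA 50uM used as positive control.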
hNpr1 antagonist – human Npr1 receptor antagonism | HEK293 hNpr1 GloSensor cGMP, ANP-stimulated luminescence | Potency, µM (highest dose often 46.3 µM), inactives show at the top dose activity change, negative = inhibition, actives largely listed as inhibitors | hit rate 1.6% among 76,000; calls by dose curve; further: nearly all actives have a fitted effect of over 60% in size
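HEK293 cells stably expressing human Npr1 and cGMP GloSensor pGS-40F, loaded 2 h with 2% GloSensor reagent, given compound 30 min at room temperature. Luminescence read before and 20 min after 0.1 nM hNppA.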
3T3 cytotox – kills NIH 3T3 cells; Potency, µM (titrated, usually from 96.7 µM), for the others: at the top dose activity change, negative = cytotoxicity, hits mostly inhibitors; NIH 3T3 viability, CellTiter-Glo ATP luminescence, 48-72 h; AID 1345082; hit rate 4.3% among 94,000; further: nearly all actives have a fitted effect of over 55% in size
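Cytotoxicity was measured by CellTiter-Glo ATP luminescence after 48 or 72 h compound exposure at 37 °C. Mouse NIH 3T3 fibroblasts were seeded at 400 cells/well and dosed by 23 nL pin transfer.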
HEK cytotox – HEK 293 cell cytotoxicity; HEK 293 viability, ATP luminescence (CellTiter-Glo), 48-72 h; Potency, µM (titrated, usually from 115 µM), inactives show at the top dose activity change, negative = cytotoxicity, hits mostly inhibitors; hit rate 6.6% among 94,000; AID 1345083; further: nearly all actives have a fitted effect of over 60% in size
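CellTiter-Glo luminescence (cellular ATP) was read after 48 or 72 hr of compound exposure at 37 degree Celsius. Cells were HEK 293 plated at 250 cells/well.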
* hit, by the source's call; i = inactive; ? = inconclusive; / = no result given; ! = a repeat was not active; [ ] = another dose, or the depositor's remark. Unless noted, the call rests on the fitted dose curve; in most records, active means well fitted curve in the direction sought with a large enough effect; inconclusive means small, poorly fitted or top-dose-only effect, or another doubt; inactive means no such curve, though single readings can be large; an effect the other way counts as inactive or inconclusive. On the % scale 0 is the no-effect control and ±100 the full control effect; potency means the concentration at half of the fitted maximal effect.

SMILES | FLuc inh | GPT2 inh | hNpr1 antagonist | 3T3 cytotox | HEK cytotox
COC(=O)[C@@H]1Cc2nc[nH]c2CN1C1CCOCC1 | i | i | 6%[70.6 µM] | -8%[230 µM] | -11%[230 µM]
COc1ccc(CC(=O)N(C)C2CCc3nnc(C)n3CC2)cc1Cl (stereo not given) | i | ? | 3% | -23% | -4%
CC1=C[C@@H](CNC(=O)Cn2cnnn2)[C@H](C(C)C)C[C@H]1Cc1nc2ccccc2[nH]1 | i | -10%[88.5 µM] | -26%[70.6 µM] | -23%[138 µM] | ?
O=C(c1ccoc1)N1CC(Oc2cccc(-c3nc(-c4ccccc4)no3)c2)C1 | ? | i | 5% | ? | ?
CCCN1C(CC(C)C)=NS(=O)(=O)c2cc(NC(=O)C(C)C)ccc21 | i | 3% | -12% | -37% | ?
O=C(COc1ccccc1)Nc1ccc([C@@H](O)[C@H]2COCC(=O)N2CCCc2ccccc2)cc1 | i | -6% | 4% | ? | 79µM*
CCc1nc2c(c(-c3ccc(O)cc3)n1)CN(C(=O)C1CCCC1)CC2 | / | i | / | ? | 40µM*
COc1cccc(C(=O)NCCNC(=O)c2cccc(-c3cc(F)ccc3OC)c2)c1 | / | 3% | / | 45µM* | ?
COc1ccc(NC(=O)CCC2CCCN(C(=O)c3ccccc3SC)C2)cc1Cl (stereo not given) | ? | -13% | 13µM* | ? | ?
COCCNC(=O)C1CCCN(Cc2cccc(-c3ccsc3)c2)C1 (stereo not given) | / | / | / | ? | -27%
COc1ccc(NC(=O)Cn2c(-c3ccccc3)nc(C)cc2=O)cc1 | i | 1% | -25% | ? | ?
COc1cccc(C(=O)N2CC(c3nnc(-c4ccc(C)cc4)o3)C3(CCOCC3)C2)c1C (stereo not given) | i | 0% | -2% | -14% | ?
COc1ccccc1C(=O)N1CCC2(CC1)CC(=O)Nc1ccccc1O2 | i | ? | -20% | -11% | 45µM*
Cc1cc(C)cc(-c2ccc(CN3CCCC(NC(=O)c4cccc(Cl)c4)C3)cc2)c1 (stereo not given) | / | i | / | ? | 40µM*
COc1cc2nc(-c3cc4c(c(OC)c3)OCCNC4)cc(C)c2cc1OC | i | i | 3% | ? | ?
O=C(c1ccccc1Cl)N1CCN(C(=O)c2nc3cccnc3n(CCc3ccccc3)c2=O)CC1 | / | 3% | / | -15% | ?
COc1ccccc1-c1nc2nccc(-c3ccco3)n2n1 | ? | -3% | 3% | -15% | 4%
Cn1ncc2c(C(=O)NCCc3ccccn3)cc(-c3cc(Cl)cc(Cl)c3)nc21 | / | / | / | -18% | -3%
O=C(C1CCCC1)N1Cc2ccccc2CC2(CCN(Cc3ccncc3)C2)C1 (stereo not given) | / | i | / | ? | ?
Cc1noc2c(NCC3CCOCC3)cc(-c3cccnc3)nc12 | i | i | 7%[70.6 µM] | ? | -5%[172 µM]
Cc1nn2c(c1-c1ccccc1-c1ccccc1)N(C(=O)Cc1ccccn1)CCC2 | i | -7%[88.5 µM] | -10%[70.6 µM] | -4%[138 µM] | ?
C[C@H]1CCCN1C(=O)c1nnc(CNc2ccccc2Cl)n1-c1ccccc1 | i | 1%[88.5 µM] | -29%[70.6 µM] | 100µM* | ?
Cc1ccc(C2Cn3nnc(C(=O)N4CCC(C(=O)NCc5ccccc5)CC4)c3CO2)cc1 (stereo not given) | 40µM* | i | 3% | -8% | 3%
O=C1COc2ccc(OCC3CC3)nc2CN1Cc1ccc(C(F)(F)F)cc1 | i | ? | -9%[70.6 µM] | 79µM* | 79µM*
O=C(c1ccc2oc(-c3ccnc(Cl)c3)nc2c1)N1CCOCC1 | / | 2% | / | 35µM* | ?
SMILES | FLuc inh | GPT2 inh | hNpr1 antagonist | 3T3 cytotox | HEK cytotox
Cc1ccc(C)c(NC(=O)Cn2c(N3CCC(C)CC3)nc(C)cc2=O)c1 | i | i | -17% | ? | 28µM*
c1ccc(CN2CCC[C@H]2c2nc(-c3ccc(OC4CCCCC4)nc3)no2)nc1 | ? | 2%[88.5 µM] | ? | 45µM* | 63µM*
COCC(=O)Nc1cc(C2CCCC2)nn1C | / | -7%[88.5 µM] | / | -5%[138 µM] | -3%[172 µM]
Cc1nn2c(c1-c1ccccc1C(C)C)N([S+](=O)([O-])c1ccc(C(C)C)cc1)CCC2 | i | -16%[88.5 µM] | ? | 22µM* | 40µM*
Cc1ccc(OCC(=O)N2CCC(CC(=O)N(C)Cc3ccccc3)C2)cc1 (stereo not given) | / | i | / | ? | ?
Cc1cccc(NC(=O)Cn2c(-c3cccc(Cl)c3)nc(C)c(CCO)c2=O)c1 | i | 4% | -14% | ? | 40µM*
O=C(c1ccc2ncccc2c1)N1CCC2(CC1)Nc1ccccc1NC2=O | i | -29% | -2% | -30% | 89µM*
COC(=O)N1CCC2(C1)C(=O)N(CCc1ccccc1)c1ccccc12 (stereo not given) | i | -19%[88.5 µM] | 0% | ? | 63µM*!
O=C(NC1CCCCC1)c1cn2cc(-c3cccc(C(F)(F)F)c3)sc2n1 | / | 1% | / | -8% | -2%
O=c1c2nc(-c3ccccc3)ccc2ncn1-c1ccc(F)cc1F | i | ? | 7%[70.6 µM] | 28µM* | ?
Cc1[nH]cnc1CN1CCNc2cc(-c3ccccc3)ncc2C1 | ? | i | -5%[70.6 µM] | ? | ?
Cc1ccc(C)c(CN2CCc3nc(N(C)Cc4cccnc4)[nH]c(=O)c3CC2)c1 | i | i | -4% | ? | ?
CCc1noc(-c2cn(C3CCCN(C(=O)COc4ccc(F)cc4)C3)nn2)n1 (stereo not given) | i | -9% | 2% | -24% | -20%
CC(=O)Nc1cccc(-c2ncc3c(n2)OCCN(CC2CC2)C3=O)c1 | 50µM* | i | 0%[70.6 µM] | ? | -9%[172 µM]
O=C(Nc1ccccc1)N[C@H]1CO[C@H]2[C@@H]1OC[C@@H]2Nc1nccc(C2CCCC2)n1 | i | -1%[88.5 µM] | 2%[70.6 µM] | ? | -30%[172 µM]
Cc1ccc(-c2noc([C@@H]3C[C@H](NC(=O)Nc4cccc(F)c4)CN3C)n2)cc1 | 63µM* | 0%[88.5 µM] | ? | ? | 63µM*
Cn1ncc2c(C(=O)NCC(F)F)cc(-c3ccc(Cl)cc3)nc21 | / | i | / | ? | 45µM*
CCOC(=O)C1CCCN(C(=O)c2cn3cc(-c4cccc(OC)c4)sc3n2)C1 (stereo not given) | / | i | / | ? | ?
Cc1noc(C)c1CN1CCc2ncc(C(=O)Nc3ccccc3)n2CC1 | i | i | -2%[70.6 µM] | ? | -23%[172 µM]
O=C(c1ccccn1)N1CCOc2c(O)cc(-c3cccc(Cl)c3)cc2C1 | i | -11% | -24% | -26% | 45µM*

Screening data: PubChem, National Center for Advancing Translational Sciences (NCATS)
